High-throughput results: PubChem, several laboratories
MsrA act = activates bovine MsrA enzyme; purified bovine MsrA, absorbance read-out; activation, % at 10.6 µM; 360,000 compounds, 0.3% hits; in the data active = activation above about 7.5%;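 also: 0% = vehicle and 100% = reference activator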
MsrA inhibitor = inhibits bovine methionine sulfoxide reductase A; inhibition, % at 15.5 µM; 360,000 compounds, 0.75% hits; AID 651718; purified bovine MsrA, absorbance read-out; in the data active = inhibition above about 4.5%;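 also: 0% = vehicle wells with enzyme and 100% = reference inhibitor wells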
DSG3 Ab inh = blocks pemphigus antibody binding to human desmoglein-3; P32926; DSG3-coupled beads, scFv-anti-DSG3-GFP binding, flow cytometry; active compounds read low; binding (percent of control), % at 10 µM; 310,000 compounds, 0.48% hits; AID 588358;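 active = binding more than 3 SD below its plate's average and above zero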;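 also: hits lower antibody fragment binding to DSG3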
Target sequence (P32926 whole entry, looked up, the tested form may be a part): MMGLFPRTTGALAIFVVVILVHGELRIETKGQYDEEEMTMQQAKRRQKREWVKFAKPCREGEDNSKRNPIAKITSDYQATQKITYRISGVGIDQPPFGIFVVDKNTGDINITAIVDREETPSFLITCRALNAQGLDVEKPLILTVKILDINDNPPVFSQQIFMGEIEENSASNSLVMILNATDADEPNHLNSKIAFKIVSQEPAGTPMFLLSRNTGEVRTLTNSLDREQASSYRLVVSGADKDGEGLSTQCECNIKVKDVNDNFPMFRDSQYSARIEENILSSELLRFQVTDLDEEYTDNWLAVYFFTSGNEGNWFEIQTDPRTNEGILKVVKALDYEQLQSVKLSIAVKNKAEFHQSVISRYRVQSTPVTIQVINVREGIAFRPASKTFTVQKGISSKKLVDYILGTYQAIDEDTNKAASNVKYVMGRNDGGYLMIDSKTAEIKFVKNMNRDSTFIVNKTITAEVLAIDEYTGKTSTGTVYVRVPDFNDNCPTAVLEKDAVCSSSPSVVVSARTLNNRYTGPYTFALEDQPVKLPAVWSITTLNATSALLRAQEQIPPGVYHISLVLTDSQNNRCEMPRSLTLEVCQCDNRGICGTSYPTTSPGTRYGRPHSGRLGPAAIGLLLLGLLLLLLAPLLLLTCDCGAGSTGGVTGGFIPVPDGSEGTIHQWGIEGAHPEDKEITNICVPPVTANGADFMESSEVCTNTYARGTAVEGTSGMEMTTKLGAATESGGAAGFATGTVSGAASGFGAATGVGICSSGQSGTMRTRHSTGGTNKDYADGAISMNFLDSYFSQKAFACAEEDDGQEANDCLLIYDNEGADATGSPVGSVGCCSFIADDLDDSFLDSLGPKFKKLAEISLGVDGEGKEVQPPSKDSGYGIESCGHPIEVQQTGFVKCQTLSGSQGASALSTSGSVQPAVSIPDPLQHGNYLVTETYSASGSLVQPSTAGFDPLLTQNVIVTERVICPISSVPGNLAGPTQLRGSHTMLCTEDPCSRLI
NadD block = NadD (S. aureus) enzyme inhibition | inhibition, % at 20 µM | purified NadD enzyme, colorimetric absorbance read-out | 360,000 compounds, 0.78% hits; in the data active = inhibition above about 26%
rCAG RNA binder = molecules binding r(CAG) RNA repeats | AID 651821 | inhibition, % at 3 µM | 370,000 compounds, 1.3% hits | r(CAG) RNA repeat, TO-PRO-1 dye displacement fluorescence;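 active = inhibition above the plate cutoff, the mean of all test compounds on that plate plus 3 SD, cut at about 35% in these data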;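 also: 0% = DMSO alone and 100% = 100 µM mitoxantrone as full dye displacement; higher means more dye released from RNA so lower well fluorescence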
DAGLB inhibitor = diacylglycerol lipase beta (human) inhibition | Q8NCG7 | HEK293T DAGLB membrane lysate, EnzChek fluorogenic substrate | inhibition, % at 5.17 µM | 340,000 compounds, 0.059% hits | AID 504411; in the data active = inhibition above about 34%;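 also: 0% = enzyme with vehicle and 100% = wells lacking enzyme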
rCAG binder conf = r(CAG) RNA repeat binding, confirmation. shares compounds with rCAG RNA binder. TO-PRO-1 dye displacement fluorescence. inhibition, % at 3 µM. 4,300 compounds, 70% hits. AID 652065;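 active = inhibition above a per-plate cutoff, the mean inhibition of sample wells plus 3 SD, cut at about 35% in these data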;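 also: loss of TO-PRO-1 fluorescence as compound displaces dye from 1x1 AA loop RNA; 0% = DMSO only wells and 100% = 100 µM mitoxantrone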
DNA CAG counter = counter-screen for rCAG RNA binders: DNA CAG dye complex inhibitors; shares compounds with rCAG RNA binder; 4,300 compounds, 94% hits; d(CAG) DNA oligo TO-PRO-1 dye displacement, fluorescence; inhibition, % at 3 µM; AID 652068;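 active = inhibition above its plate's cutoff, the mean test-well inhibition plus 3 SD, cut at about 4.8% in these data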;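 also: 0% = DNA dye mix with DMSO and 100% = 100 µM mitoxantrone; hits displace the dye from DNA and so lower well fluorescence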
DNA CAG DR = DNA CAG dye complex inhibition, dose response counter-screen | 250 compounds, 20% hits | shares compounds with rCAG RNA binder | IC50, µM | DNA CAG/GTC duplex TO-PRO-1 dye displacement fluorescence; in the data active = IC50 below about 10 µM
* marks the source's active call; other numbers are inactive results; . = no result shown. This is a sample that favours compounds with a hit; in the whole collection about 3.2% have one here.

SMILES	MsrA act	MsrA inhibitor	DSG3 Ab inh	NadD block	rCAG RNA binder	DAGLB inhibitor	rCAG binder conf	DNA CAG counter	others
CCOc1cc(C(=O)NC(=S)Nc2ccc(Cl)c(C(=O)O)c2)cc(OCC)c1OCC	-4	0	96	0	41*	3	28	5.6*
CC1NC(=O)c2ccccc2-n2c1nc1ccc(F)cc1c2=O (stereo unspecified)	-1	-1	.	1	2	.	.	.
Cc1cccnc1NC(=O)c1ccc(OCc2c(C)noc2C)cc1	2	0	114	5	-5	0	.	.
O=C(O)c1cccc(N/N=C/c2cc(Br)cc(Br)c2O)c1	-8	2	97	0	95*	9	83*	48*
COc1cc(/C=N/NS(=O)(=O)c2ccc(C)cc2)ccc1OCc1cccc(C(=O)O)c1	-2	1	97	14	24	3	.	.
O=C1N=c2ccccc2=C1c1sc(NS(=O)(=O)c2ccccc2)nc1O	-3	0	107	4	41*	12	25	6.0*
Cc1cc(=O)oc(C)c1C(=O)Nc1cccc2ccccc12	-2	-1	74	7	4	1	.	.
CCN(CC)S(=O)(=O)c1cc(NS(=O)(=O)c2cc(Cl)ccc2Cl)ccc1C	-7	-1	111	-4	44*	2	40*	12*
Cc1cc(Cl)ccc1OCC(=O)Nc1ccccc1NS(=O)(=O)c1cccs1	-3	0	94	-6	42*	1	51*	11*
COc1ccc(S(=O)(=O)N(C(C)=O)c2ccc3oc(=O)sc3c2)cc1	6	-1	99	-4	44*	10	10	6.0*
O[C@@H]1[C@@H](O)[C@H](n2c3ccc(Cl)cc3c3ccc4c5cc(Cl)ccc5[nH]c4c32)OC[C@H]1O	.	.	.	.	51*	.	43*	27*
CCOC(=O)/C(=C\c1ccccc1)C(=O)CCN1CCOCC1	-2	0	85	4	4	1	.	.
COc1ccc(/C=N/Nc2ccccc2C(=O)O)cc1Cn1cc([N+](=O)[O-])cn1	-2	2	103	5	50*	2	40*	13*
O=C(O)Cn1cc(/C=N/Nc2ccc([N+](=O)[O-])cn2)c2ccccc21	-11	2	104	-1	37*	10	27	7.5*
Cn1cc(-c2coc3c(C(=O)NCc4ccco4)cccc23)cn1	-3	.	.	1	.	.	.	.
C=CCn1c(-c2csc(-c3ccc(Cl)cc3)n2)n[nH]c1=S	-1	0	104	1	5	-2	.	.
COc1cc([C@@H]2CC=C(C(=O)O)[C@H](c3ccc(Cl)cc3)N2S(=O)(=O)c2ccc(C)cc2)cc(OC)c1OC	-2	0	107	3	35*	6	34	7.6*
N#Cc1c(SCC(=O)Nc2nncs2)sc2c(O)cc(=O)[nH]c12	-4	3	108	0	62*	5	44*	15*
COC(=O)Cc1ccc(OC2(C)CCN(Cc3csc4ccccc34)C2)cc1 (stereo unspecified)	-1	1	.	-5	3	.	.	.
CCOC(=O)C1=C(CC)Nc2ccccc2N/C1=N\S(=O)(=O)c1ccc2ccccc2c1	-3	0	102	-5	36*	6	41*	12*
CCOc1cccc(/C=N/NC(=S)Nc2ccccc2[N+](=O)[O-])c1O	-2	1	87	18	35*	24	35*	15*
COc1ccc(CC(=O)NCc2n[nH]c(=S)n2-c2cccc(C)c2)cc1	0	1	100	-7	0	0	.	.
CCCN1C(=O)c2ccccc2NC1c1ccc(Cl)c(Cl)c1 (stereo unspecified)	-4	2	111	-9	3	2	.	.
COc1ccc(-n2c(COc3ccc(C)cc3)nnc2SCC(=O)Nc2ccc(S(=O)(=O)Nc3cc(C)nc(C)n3)cc2)cc1	.	.	.	.	51*	.	44*	14*
CC(C)CNc1cc(Cl)c(S(=O)(=O)NCC(C)C)cc1C(=O)O	-3	2	97	3	37*	7	19	1
SMILES	MsrA act	MsrA inhibitor	DSG3 Ab inh	NadD block	rCAG RNA binder	DAGLB inhibitor	rCAG binder conf	DNA CAG counter	others
C/C(=N/NC(=O)c1sc(NS(=O)(=O)c2ccccc2)nc1C)c1ccccc1	0	2	98	9	58*	6	35	7.1*
CCOc1ccc(Cl)cc1-c1cc(C(=O)Nc2cc(OC)c(OC)c(OC)c2)[nH]n1	-6	0	.	-13	9	.	.	.
COc1ccc(CC(=O)Nc2cccc(C(=O)Nc3ccccc3C(=O)O)c2)cc1OC	2	1	94	-2	26	3	.	.
ClCCn1c(CCl)nc2ccc(Cl)cc21	-4	0	103	-2	-1	-6	.	.
O=C(O)c1ccccc1/C=N/NC(=O)c1cc(-c2ccco2)nc2ccccc12	-2	3	97	9	35*	3	45*	21*
CC(=O)Nc1ccc2c(c1)C(=O)N(C)[C@H]1CC[C@H](CC(=O)NCc3ccc(F)cc3)O[C@@H]1CO2	.	.	.	.	1	.	.	.
CN(C)c1ccc2cc(S(=O)(=O)O)cc(O)c2c1	-2	2	84	2	59*	4	33	10*
COc1cc(NS(=O)(=O)c2ccc(NC(=O)COc3ccc(C)cc3C)cc2)nc(OC)n1	-2	1	105	0	45*	4	46*	14*
COc1ccc(NS(=O)(=O)c2c(F)cc(F)c(Cl)c2F)cc1S(=O)(=O)N1CCCCC1	-5	1	103	-3	40*	6	36*	11*
COC(=O)c1ccc(CSc2nc3c(cnn3-c3ccccc3)c(=O)[nH]2)o1	1	1	83	3	38*	3	36*	8.0*
Cc1cc(NS(=O)(=O)c2ccc(NC(=O)C(c3ccccc3)c3ccccc3)cc2)no1	-11	-1	105	-2	59*	4	47*	18*
CC(C)(C)c1ccc(C(=O)NC(CC(=O)O)c2ccc(OC3CCCC3)cc2)cc1 (stereo unspecified)	-2	0	92	-3	39*	0	43*	8.0*
